Assay results: PubChem BioAssay (NCI)
About 79,000 compounds went through this panel and 15% of them were active in at least one assay; those are over-represented in the sample as a whole. Unmarked numbers belong to inactive results. Activity calls are given as the source filed them. No stated cut-off is given here; in the data, active means growth inhibition above about 70%; inactive means the rest.

Assays:
[1] = NCI Yeast Anticancer Drug Screen. Data for the rad50 strain (AID 155);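 further: 0% = growth of vehicle-only cultures of the same strain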; settings: S. cerevisiae rad50 strain growth inhibition; at 50.0 µM; hits give high values
Summary of the method: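 Compounds were tested on a yeast strain with an engineered DNA damage repair alteration; the reported value is growth inhibition normalised to vehicle treatment.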

[2] = NCI Yeast Anticancer Drug Screen. Data for the mec2-1 strain (AID 157); settings: S. cerevisiae mec2-1 strain, at 50.0 µM, hits give high values
Summary of the method: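 Each compound was tested on mec2-1 yeast, a strain altered in DNA damage repair or cell cycle control. Growth inhibition is reported relative to vehicle.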

[3] = NCI Yeast Anticancer Drug Screen. Data for the sgs1 mgt1 strain (AID 161);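 further: 0% = growth of cultures given vehicle only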; settings: S. cerevisiae sgs1 mgt1 strain, at 50.0 µM, hits give high values
Summary of the method: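 Mutant yeast exposed to compound; growth scored against vehicle-only wells.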

[4] = NCI Yeast Anticancer Drug Screen. Data for the cln2 rad14 strain (AID 165);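 further: 0% = growth equal to vehicle treated cultures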; settings: S. cerevisiae cln2 rad14 strain, at 50.0 µM, hits give high values
Summary of the method: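 Test compounds were added to cln2 rad14 yeast cultures; inhibition of growth was then determined by comparison with vehicle treatment.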

[5] = NCI Yeast Anticancer Drug Screen. Data for the bub3 strain (AID 167); settings: S. cerevisiae bub3 mutant strain, at 50.0 µM, hits give high values
Summary of the method: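 Growth of a checkpoint-deficient yeast mutant is measured after compound exposure. Values represent inhibition relative to vehicle.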

[6] = NCI Yeast Anticancer Drug Screen. Data for the mlh1 rad18 strain (AID 175); settings: S. cerevisiae mlh1 rad18 strain growth inhibition; at 50.0 µM; hits give high values
Summary of the method: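 Inhibition values reflect reduced growth of mutant yeast versus vehicle-treated controls following compound exposure; the mutations affect DNA damage repair.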

Compound	growth inhibition [1]	growth inhibition [2]	growth inhibition [3]	growth inhibition [4]	growth inhibition [5]	growth inhibition [6]
O=C(O)c1cc2cc(Br)ccc2c(Br)c1O	-3.75%	-25.7%	-8%	-71.3%	-24.2%	-3.85%
CC(=O)CC(=O)N1CCCCCC1	-0.65%	-16.9%	0.5%	11.8%	-13.3%	25.1%
CCOC(=O)C(=N\Nc1ccccc1)/C(C)=N\NC(N)=S	13.2%	-7.45%	-11.7%	8.95%	4.5%	1.9%
O=C(/C=C/c1ccncc1)c1ccccc1	0.4%	-9.3%	-1.85%	11.9%	-12.9%	1.75%
CCCC/C(CC)=N\N=C(/CC)CCCC	7.3%	7.2%	17.9%	-28.2%	3.15%	17.5%
O=c1[nH]n2c(=O)cc[nH]c2c1-c1nnns1	-15.8%	-2.95%	-36.1%	9.65%	-21.1%	-25.2%
CCCCCc1ccc2oc(=O)c3ccc(C)cc3c2c1O	-9.7%	8.7%	16.2%	-16.8%	-25.3%	-5.6%
CNc1ccccc1C(=O)N/N=C/C1CCCCC1	0.6%	-2.65%	16.6%	-6.85%	9.85%	8.35%
C=CCOC(=O)Oc1ccc(Cl)cc1	27.6%	-13.9%	23.1%	-0.85%	-2.7%	28.6%
COC(=O)C1=NC(=S)N=C(C(=O)OC)C1(C)C(=O)c1ccccc1	4.3%	-6.95%	-12.4%	0.8%	3.75%	18.4%
C(CN1CCC2CCC(C2)C1)=C(c1ccccc1)c1ccccc1 (stereo not given)	3.75%	-1.3%	15.3%	-17.9%	26.1%	4.35%
C/C=C/C(O)CCCC (stereo not given)	-13.2%	-7.15%	4.15%	2.75%	-28.2%	-7.2%
CNC(=O)c1c(-c2ccc(F)cc2)noc1C	-6.7%	-10.5%	25.4%	9.05%	17.4%	10.1%
O=C(CBr)c1cc2ncccc2c2ccccc12	46.6%	51%	62.2%	98.6% (active)	99% (active)	68.9%
C(=C/c1nnc2ncccn12)/c1ccccc1	-13.8%	-4.85%	-1.5%	-15.7%	0.05%	-5.4%
Cc1nc2nc(N)nnc2c(=O)[nH]1	-7.25%	3.2%	-18.8%	-13.8%	-1.75%	-0.1%
O=C(Nc1cccc(F)c1)Sc1ccc(Cl)cc1	55%	53.9%	56.1%	34%	56.4%	41%
CC1C2CC(CC2(C)O)C1(C)C (stereo not given)	8.45%	-3.1%	3.35%	9.05%	-3.3%	-7.35%
CC/C=C(\CCC)C(C#N)(CC)C(=O)OCC (stereo not given)	9.1%	-33.6%	-21.2%	-7.6%	-24.6%	-9.55%
O=C1NC2(CCCCC2)C(=O)N1CCN1C(=O)NC2(CCCCC2)C1=O	6.7%	4.2%	-1.8%	8.85%	-14.3%	-10.5%
